Assay results taken from PubChem BioAssay AID1986 (Sanford-Burnham Center for Chemical Genomics, 2009).
Hit rate of the full screen: of about 290,000 compounds, about 890 (0.31%) were called active. No stated cut-off is given here; in the data, active means inhibition mostly above about 52% (no sharp cut-off); inactive means mostly below about 76%. Shown is part of a subset that was picked to be rich in actives.

Test: cell-free HIV fusion peptide-binding blockers – biochemical, uHTS, fluorescence dequenching, primary screen (AID 1986)
Details: 30 min, stronger effect = higher value
[1] = measured here: repeat confirmation average inhibition, at 18.6 µM

Compound | inhibition (at 20 µM) | inhibition [1] [%]
CCc1oc2ccccc2c1C(=O)CCN1CCCCC1 | -3.9% (inactive) | 
CCN1CCN(CC(O)COc2ccc(Cl)cc2)CC1 (stereo unspecified) | -1.2% (inactive) | 
O=C(NN=C1C2CC3CC(C2)CC1C3)c1cccc(S(=O)(=O)N2CCOCC2)c1 | 2.1% (inactive) | 
COc1ccc(NS(=O)(=O)c2cccc(C(=O)Nc3ccccc3C(=O)O)c2)cc1 | 19.7% (inactive) | 
O=C(O)c1cc(-c2ccc(/C=C3\NC(=O)N(c4ccccc4)C3=O)o2)ccc1Cl | 32.2% (inactive) | 
O=C(NC(=S)Nc1ccc(CN2CCCCC2)cc1)c1ccco1 | 0.8% (inactive) | 
N#Cc1c(N)sc(=S)c2c1CCCCC2 | 50% (active) | 
O=C1NC(=O)/C(=C\c2ccccc2OCc2ccccc2)S1 | 47.5% (inactive) | 
Cc1cc(C)n2cc(CSc3nncn3C)nc2n1 | -1.3% (inactive) | 
COc1cc2c(cc1NC(=O)CSc1nnc(Cc3cccs3)n1C)oc1ccccc12 | -3.3% (inactive) | 
CC1=CC2=NC(=O)/C(=C\c3cc(C)n(-c4ccccc4F)c3C)C(=N)N2O1 | 3.2% (inactive) | 
CCOc1cc2c(cc1/C=C/C(=O)O)OC(C)C2 (stereo unspecified) | -2.8% (inactive) | 
COC(=O)CCCC1=CC2=CC(=O)C(C)(OC(=O)C3CCCC3)C(=O)C2=CO1 (stereo unspecified) | 52.5% (inactive) | 24.7
COc1ccccc1NS(=O)(=O)c1cccc(NC(=O)Nc2ccccc2)c1 | 1.4% (inactive) | 
N#Cc1c(-c2ccccc2)nc(SCC(=O)Nc2ccccc2F)[nH]c1=O | 14.2% (inactive) | 
Cc1cc(C)c(N=Cc2c(O)n(-c3nccs3)c(=O)c3ccccc23)c(C)c1 | 0.6% (inactive) | 
Clc1cccc(CNCCCSc2ncccn2)c1 | -1.9% (inactive) | 
COc1ccc(OC)c(CNC(=O)CCSCc2ccc(F)cc2Cl)c1 | 0% (inactive) | 
C=CCN1C(=O)/C(=C/c2ccccc2)S/C1=N/c1nccs1 | 1.5% (inactive) | 
Cc1ccc(-c2c(C#N)c(N)n(-c3ccc(C)cc3)c(=O)c2C#N)cc1 | 3.9% (inactive) | 

Compound | inhibition (at 20 µM) | inhibition [1] [%]
N#C/C(=C/c1ccc(-c2ccc(S(N)(=O)=O)cc2)o1)c1nc2ccccc2s1 | 149% (inactive) | 
COc1ccc(CNC(=O)/C=C/c2ccc(S(=O)(=O)NCc3ccco3)cc2)cc1OC | 0.9% (inactive) | 
Cc1cccc2c(N=Nc3ccccc3)c(O)[nH]c12 | 52.7% (active) | 60.4
CC(C)NC(=O)/C(C#N)=C/c1ccc(N(C)C)o1 | 82.3% (active) | 64.2
O=C(c1ccco1)N1CCN(c2ccc([N+](=O)[O-])c(N3CCOCC3)c2)CC1 | 0.8% (inactive) | 
Cc1cccn2c(=O)c(/C=C3\SC(=S)NC3=O)c(NCCCN3CCOCC3)nc12 | 75.8% (inactive) | 7.4
CCCCC1=CC2=CC(=O)C(C)(OC(=O)C3CCCC3)C(=O)C2=CO1 (stereo unspecified) | 68.3% (active) | 
CCOc1cc(/C=N/N=C2/NC(=O)C(CC(=O)O)S2)ccc1OCc1ccccc1Cl (stereo unspecified) | 53% (inactive) | 36.4
CC1=C(C(=O)OCC2CCCO2)C(c2coc3ccc(Cl)cc3c2=O)C2=C(CCCC2=O)N1 (stereo unspecified) | -0.8% (inactive) | 
COc1cc(/C=C2\S/C(=N/S(=O)(=O)c3ccccc3)NC2=O)c([N+](=O)[O-])cc1OC | 59.3% (inactive) | 33.8
N[C@@H](Cc1cc(I)c(Oc2ccc(O)c(I)c2)c(I)c1)C(=O)O | 30.3% (inactive) | 
O=C(NCC1CCCO1)C1CCN(C2CCN(Cc3ccco3)CC2)CC1 (stereo unspecified) | 1.6% (inactive) | 
Cn1nnnc1SCc1ccccc1F | 2.4% (inactive) | 
NC(=O)c1nsc(C(=O)N(c2cccc(F)c2)C(C(=O)NC2CCCC2)c2ccc(O)cc2)c1N (stereo unspecified) | -1.3% (inactive) | 
COc1cc(/C=C2/C(=N)N3N=C(CC(=O)N4CCOCC4)SC3=NC2=O)ccc1OC(C)c1ccccc1 (stereo unspecified) | 36% (inactive) | 
CCOc1ccc(Br)cc1S(=O)(=O)NCCN(C)C | 2% (inactive) | 
Cn1cccc1/C=C1\SC(=S)N(NC(=O)c2ccccc2)C1=O | 35.3% (inactive) | 
CC(=O)c1sc(Nc2cccc(C)c2)nc1C | 0.2% (inactive) | 
Cn1c(=O)n(C)c2cc(/C=N/NC(=O)c3ccncc3)ccc21 | 1.3% (inactive) | 
O=c1/c(=C\c2cccnc2)sc2nc3ccccc3n12 | -0.5% (inactive) | 

Compound | inhibition (at 20 µM) | inhibition [1] [%]
N#C/C(=C/c1ccc(-c2ccccc2)o1)c1nc(-c2cccs2)cs1 | 62.6% (active) | 
CCCCC(=O)Nc1nn(C)c2nc3c(C)cccc3cc12 | 0.6% (inactive) | 
CC(C)[C@@H]1NC(=O)N(c2ccc(Oc3ccccc3)cc2)C1=O | -2.5% (inactive) | 
COCCN1C(=O)N(c2cccc(C)c2)C(=O)C1CC(=O)Nc1cc(OC)cc(OC)c1 (stereo unspecified) | 0.1% (inactive) | 
O=C(Cn1cnc2c(nnn2-c2ccccc2)c1=O)NCCc1ccccc1 | 1.1% (inactive) | 
CC(C)CNC(=O)c1cccc(NC(=O)c2ccco2)c1 | -0.6% (inactive) | 
NC(=O)C1CCN(C(c2ccccc2Cl)c2nnnn2CC2CCCO2)CC1 (stereo unspecified) | 1.1% (inactive) | 
O=C1/C(=C\c2cc(Cl)c(O)c(Cl)c2)SC(=S)N1Cc1ccccc1 | 159% (inactive) | 
COC(=O)C(Cc1ccccc1)NC(=O)CSc1nc(C)cc(=O)[nH]1 (stereo unspecified) | -1.7% (inactive) | 
Cc1cccc(NC(=O)CN2C(=O)S/C(=C\c3ccc(-c4cccc(C(=O)O)c4C)o3)C2=O)c1 | 55.2% (active) | 
CCSC1=N/C(=C\c2ccc3c(c2)OCO3)C(=O)S1 | 9.4% (inactive) | 
Oc1ccc(N=C/C=C/c2ccc(Br)cc2)cc1-c1nc2ccccc2s1 | 64.1% (active) | 
O=C(NN1C(=O)/C(=C/C=C/c2ccco2)SC1=S)c1ccccc1O | 65.1% (inactive) | 46.4
CCCCCC(=O)NC(=S)Nc1ccc2oc(=O)ccc2c1 | -0.3% (inactive) | 
CCOC(=O)/C(=C/C=C1\Sc2ccccc2N1CC)C(C)=O | 114% (active) | 145
CCN(CC)c1ccc(/C=C/c2cccc[n+]2C)c(OC)c1 | 77.3% (active) | 63.6
Cc1cc(NC(=S)N(Cc2ccc(Cl)cc2)Cc2ccc(C(=O)O)cc2)ccc1Cl | 53.2% (inactive) | 34.6
Oc1c(C=Nc2cccc3cccnc23)sc2ccccc12 | 85.8% (active) | 50.9
COc1ccccc1C(C)NC(=O)CCOc1cccc(C)c1 (stereo unspecified) | -1.1% (inactive) | 
Cc1ccc(/C=N/NC(=O)c2cc3c(ccc4ccccc43)o2)o1 | -1.7% (inactive) | 
